Each structure is given as a SMILES string. This is part of a sample that, as a whole, favours compounds with a hit. Of some 83,000 tested, about 20% had one in any assay.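 Values shown are percent growth following 48 h exposure of cells in 96-well plates to a single concentration of compound; below 10 was considered active.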 Unmarked numbers belong to inactive results. Calls of active or inactive are those of the source.

This is an account of results in PubChem BioAssay (NCI).

In this assay the test system is CAKI-1 renal. Briefly: NCI-60 one-dose screen, 48 h (100 = growth as untreated, 0 = no growth, -100 = all killed). The settings on record: 10 µM.
For the compound `Cc1ccc(NC(=O)N[C@@H](Cc2cc(F)cc(F)c2)C(=O)NC2C(=O)N3CCC[C@H]3C(=O)N3CCCC[C@H]3C(=O)N[C@@H](C)C(=O)N3C[C@H](C)C[C@H]3C(=O)O[C@H]2C)c(F)c1` (stereo partly drawn), the growth is 22.2%.

With `COc1ccc(/C=C/C(=O)c2nnn(-c3ccc(C(=O)O)cc3)c2C)cc1OC`, the growth was 95.9%.

`O=C(Nc1cc(F)cc2cccnc12)c1cnc(N2CCOCC2)cn1`: the growth was 64.9%.

For the compound `Oc1ccccc1-c1nnc(SCc2ccc(O)c3ncccc23)o1`, the growth was 25.3%.

As to `COc1cc(/C=C2\SC(=O)NC2=O)ccc1OCC(=O)Nc1ccc(C(=O)/C=C/c2cc3ccccc3nc2Cl)cc1`, the growth is 80.3%.

Take `Nc1nc(-c2cccc([N+](=O)[O-])c2)c(N=Nc2ccccc2Cl)s1`: the growth was 28.8%.

Consider `Oc1ccc(-c2nnc(SCc3ccc(O)c4ncccc34)o2)cc1`, for which the growth was 3.35% (active).

For `C[C@H]1[C@H](C)CC[C@]2(COC(=O)c3cccnc3)CC[C@]3(C)C(=CC[C@@H]4[C@@]5(C)CCCNC(C)(C)[C@@H]5CC[C@]43C)[C@H]12`, the growth was 61.5%.

`O=c1[nH]c2cc(Cl)ccc2n1C1CCN(c2ccc3nnc(Cl)n3n2)CC1`: the growth is 78.6%.

Take `COc1ccc(N2CCN(C(=O)CSc3ccc(-c4nc5cc(C)c(C)cc5[nH]4)cn3)CC2)cc1`: the growth was 73.4%.

Turning to `Cc1cc(F)cc(NS(=O)(=O)c2ccc(-c3cnc(C4CC4)o3)cc2)c1`, the growth is 39.9%.

Take `Oc1ccc(CSc2nnc(-c3ccncc3)o2)c2cccnc12`: the growth is 7.09% (active).

`O=C(COc1ccc(/C=C2\SC(=O)NC2=O)cc1)Nc1ccc(C(=O)/C=C/c2cc3ccccc3nc2Cl)cc1`: the growth was 59.2%.

As for `O=C(Nc1cccc(Cl)c1)Nc1nc2ccc([N+](=O)[O-])cc2s1`, the growth is 3.38% (active).

As for `Cn1cc(-c2nn3cc(-c4cccnc4)nc3s2)c2cc(F)ccc21`, the growth is 78.1%.

`COc1ccc(CCN2C(=O)/C(=C/c3nc(CO)cs3)SC2=S)cc1`: the growth is 63.4%.

With `C/C(=N\NC(=S)Nc1ccc(Br)cc1)c1cc2ccccc2oc1=O`, the growth is 9.07% (active).

For `O=C1[C@H]2Cc3c([nH]c4ccccc34)[C@@H](c3ccc(Cl)cc3)N2C(=O)CN1C1CCN(Cc2c(Cl)cccc2Cl)CC1`, the growth was 54.6%.

Turning to `O=C1[C@H]2Cc3c([nH]c4ccccc34)[C@@H](c3c(Cl)cccc3Cl)N2C(=O)CN1C1CCN(Cc2ccccc2)CC1`, the growth is 67.6%.

Consider `Oc1ccccc1-c1nnc(SCc2ccc(O)c3ncccc23)n1-c1ccccc1`, for which the growth is 11.3%.

For the compound `CC1=C2C(=C[C@@](C)(COS(N)(=O)=O)[C@@H]2O)C(=O)[C@](C)(O)C12CC2`, the growth is 85.8%.

Take `CC1(COc2ccc3ncc(C#Cc4cncc(C(=O)Nc5cc(C(C)(C)C)on5)c4)n3n2)COC1`: the growth was 35.4%.

With `NC(=S)N/N=C(/C=C/c1cn(-c2ccccc2)nc1-c1ccc(Cl)cc1)c1cc2ccccc2oc1=O`, the growth was 45.9%.

As for `O=C(/C=C1\C=CN(CCCCO)c2ccccc21)n1ccc2ccccc21`, the growth is 85.7%.

On to `Cc1cc(NS(=O)(=O)c2ccc(-c3cnc(C4CC4)o3)cc2)ccc1I`, for which the growth is 39.3%.

Regarding `Oc1ccc(CSc2nnc(-c3ccccc3)o2)c2cccnc12`, the growth is 16.6%.

In the case of `CS(=O)(=O)c1ccc2c(c1)c1c(n2S(=O)(=O)c2ccc(Cl)cc2)CCCC1`, the growth was 29.3%.

Regarding `CN(C)C(=O)c1ccccc1-n1cnc2ccccc2c1=O`, the growth was 90.1%.

`O=C(Nc1cc(Cl)cc(Cl)c1)Nc1nc2ccc([N+](=O)[O-])cc2s1`: the growth is 6.87% (active).

Regarding `C#C[C@]1(O)CC[C@H]2[C@@H]3CC=C4c5sc(Nc6ccc(OC)nc6)nc5CC[C@]4(C)[C@H]3CC[C@@]21C`, the growth is 23.8%.

Take `CCOc1ccc2nc(NC(=O)Nc3ccccc3C)sc2c1`: the growth is 60.9%.

For the compound `CN(c1ccc(Br)cc1)S(=O)(=O)c1ccc(-c2cnc(C3CC3)o2)cc1`, the growth was 36.9%.

As for `CCNC(=NCCCN(C)C)N/C(N)=N/c1nc2ccccc2s1`, the growth was 65.1%.

With `Cc1cc(Cl)cc(NS(=O)(=O)c2ccc(-c3cnc(C4CC4)o3)cc2)c1`, the growth is 37.1%.

Regarding `N/C(=N\c1nc2ccc([N+](=O)[O-])cc2s1)C(Cl)(Cl)Cl`, the growth is 31.4%.

On to `CS(=O)c1nccc(-c2c(-c3ccc(F)c(OCCc4ccc(F)cc4)c3)nc3sccn23)n1` (stereo not drawn), for which the growth was 47.3%.

As to `CN(c1ccc(F)cc1)S(=O)(=O)c1ccc(-c2cnc(C3CC3)o2)cc1`, the growth was 39%.

For `Cc1cn(-c2cc(NC(=O)c3cncc(C#Cc4cnc5ccc(OCCCS(C)(=O)=O)nn45)c3)cc(C(F)(F)F)c2)cn1`, the growth is 37.4%.
